# A selection: hits, their analogues and other compounds. The true share with any hit is near 3.9%.
# Peg3 promoter = Peg3 promoter-driven luciferase inhibitors, primary screen, cell-based, HeLa, luciferase luminescence; HeLa PEG-Prom luciferase reporter, overnight; inhibition, % at 20 µM; 1.7% of 360,000 active; AID 588405, 2011;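 active = inhibition of at least 50% at 20 µM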
# CF NFkB block = inhibitors of PAF-induced NF-kB signaling, primary screen, cell-based, GFP fluorescence, uHTS | KKLEB NF-kB-GFP reporter, GFP fluorescence overnight | 0.86% of 360,000 active | inhibition, % at 5 µM;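 active = at least 50% inhibition at 5 µM, scaled per plate between neutral and stimulator controls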;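 also: PAF is a Pseudomonas aeruginosa culture filtrate used as stimulus; plate controls were PAF-stimulated DMSO wells for no effect and unstimulated DMSO wells for full effect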
# TROY signal inh = inhibitors of TROY-driven NF-kB signaling, primary screen, Q293 LMP1-TROYcd cells, NF-kB luciferase, uHTS; 0.98% of 360,000 active; Q293 LMP1-TROYcd NF-kB luciferase reporter, 4 h; inhibition, % at 10 µM; AID 1347056, 2019;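 active = compounds whose plate-normalised and pattern-corrected inhibition of the luciferase reporter signal at the single screening dose is 50% or more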
# KKLEB cytotox = cytotoxicity in KKLEB CF airway cells, primary screen, cytotoxicity control for CF NF-kB inhibitor project, cell-based, uHTS, fluorescence assay plates. KKLEB CF airway cells viability, ATPlite luminescence, overnight; stronger effect = lower value; cells stimulated with P. aeruginosa culture filtrate. activity change (cytotoxicity), % at 5 µM. 0.36% of 360,000 active. AID 602141, 2011;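 active = corrected activity change at or below -50% at 5 µM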
# HIF-2a inh = HIF-2a reporter inhibitors, primary screen, luminescence, 786-0 RCC cells; 786-0 RCC cells HIF-2a reporter, luciferase luminescence, overnight; 0.72% of 360,000 active; inhibition, % at 18.8 µM;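 active = inhibition of the luminescence signal of 40% or more relative to plate controls, in a single-dose primary screen at 18.75 µM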
# TWEAK-Fn14 inh = inhibitors of TWEAK-Fn14 signaling, primary screen, luciferase reporter cells, uHTS; TWEAK-stimulated Fn14 reporter cells, luciferase luminescence, 8 h; inhibition, % at 10 µM; 2% of 360,000 active; AID 1159606, 2016; in the data active = inhibition above about 50%
# * = called active by the depositor; . = no result shown.
SMILES,Peg3 promoter,CF NFkB block,TROY signal inh,KKLEB cytotox,HIF-2a inh,TWEAK-Fn14 inh
Cc1cccc(NC(=O)N2CCCc3ccccc32)c1C,2,-17,75*,9,-13,51*
Cc1oc2ccc(O)c(CN3CCOCC3)c2c1C(=O)c1ccc(Cl)cc1,19,31,6,-11,8,16
CCc1nnc(NC(=O)c2ccc(Cl)c(S(=O)(=O)N3CCc4ccccc4C3)c2)s1,2,7,55*,-4,10,14
CC(C)Cn1nc(NC(=O)c2cccs2)c2cc3ccccc3nc21,4,1,9,8,6,-14
Cc1nnc(N2C(=O)C(=O)/C(=C(\O)c3ccc4c(c3)CC(C)O4)C2c2ccccc2)s1 (centres undefined),17,10,57*,8,-43,35
CSc1ccccc1OCc1cc(C(=O)NCc2csc(C(C)C)n2)no1,-38,17,2,2,-31,0
CCOc1ccc(Br)cc1CNc1ccc2c(c1)OCCO2,-57,-6,87*,2,3,83*
Cc1ccc(NC(=S)NN(C)c2nc(C)cnc2C)cc1,-4,3,11,4,18,8
O=C(c1cncc(Br)c1)N1CCCc2ccccc21,17,5,-3,-14,15,-1
O=C(NCc1ccco1)C1CCN(C(=O)c2ccc(Cl)cc2)CC1,0,-5,-12,-2,6,-3
Nc1ccc(-c2nc3ccc(N)cc3[nH]2)cc1,-118,-27,-6,8,-28,2
CCOc1ccccc1N1CCN(C(=O)c2ccc(Cl)c(S(=O)(=O)N3CCCCC3)c2)CC1,26,32,53*,-13,14,42
COc1ccccc1CN1CC(C(=O)NCc2cc(F)cc(C(F)(F)F)c2)CCC1=O (centres undefined),-15,11,-21,3,-17,6
COc1ccc(C(=O)Nc2ccc(NC(=O)c3ccccn3)cn2)cc1,-86,-3,-14,-5,-90,1
O=C(Nc1ccccc1O)c1ccc([N+](=O)[O-])cc1,-37,-15,-28,10,-157,110*
Cc1cc2nc(-c3ccc(SCc4ccc(C#N)cc4)nc3)[nH]c2cc1C,-58,-8,47,7,-96,58*
CCOc1ccccc1N(CC(=O)NCc1ccco1)C(=O)CCC(=O)Nc1nccs1,1,-10,-12,-5,4,-2
NC(=O)c1ccsc1NC(=O)CN1CCN(S(=O)(=O)c2ccccc2C(F)(F)F)CC1,61*,13,50*,-11,12,29
CC(O)CNCCCOc1ccc(Cl)cc1C(C)(C)C (centres undefined),81*,10,-9,-11,2,-22
Cc1ccc2nc(N(CCCN(C)C)C(=O)c3sc4ccccc4c3Cl)sc2c1,-81,16,50*,-15,-13,73*
CC(=O)c1ccc(S(=O)(=O)N2CCN(CC(=O)Nc3ccc(Cl)c([N+](=O)[O-])c3)CC2)cc1,15,-6,10,2,7,-15
COc1ccc(F)cc1CSc1nnnn1-c1ccc(O)cc1,17,4,34,6,14,29
CN(C)S(=O)(=O)c1ccc(Cl)c(C(=O)Nc2nc3ccccc3[nH]2)c1,-8,-4,2,6,-40,-7
CC1CC(C)CN(C(=O)c2ccc3nc[nH]c3c2)C1 (centres undefined),4,-20,-10,17,-1,-2
CC(=O)c1c(C)[nH]c(C(=O)Nc2nc(C)cs2)c1C,46,-6,65*,-10,40,94*
Cc1cccc(NC(=O)c2cc3ccccc3c(=O)o2)n1,-145,-28,-34,-8,-237,51*
Oc1ccc(C[C@H]2CN([C@@H](Cc3ccccc3)CN3CCCC3CN3C(=S)NC[C@@H]3Cc3ccccc3)C(=S)N2CCc2ccccc2)cc1 (some centres undefined),.,.,2,.,-4,12
O=C(CCN1C(=O)c2ccccc2C1=O)Nc1ccc(-c2nc3ccccc3o2)cc1,-168,-8,-21,6,-70,-25
